First the molecules themselves.
B1: GCUCUGU (DNA:RNA)
RNA: GGGAGACCGGAAUUCAGAUUGUCCGCUCUGUUUAAAUCCCGUCGUAGCCACCA
DNA 1: CAATCTGAATTCCGGTCTCCC
DNA 2: TGGTGGCTACGACGGGATT
B2: ACCACUU (DNA:RNA)
RNA: B1 RNA with G25A, U27C, C28A, U29C, G30U
DNA 1: CAATCTGAATTCCGGTCTCCC
DNA 2: TGGTGGCTACGACGGGATT
B3: GCUCAUC (DNA:RNA)
RNA: B1 RNA with U29A, G30U, U31C
DNA 1: CAATCTGAATTCCGGTCTCCC
DNA 2: TGGTGGCTACGACGGGATT
B4: UUAAUGA (DNA:RNA)
RNA: B1 RNA with G25U, C26U, U27A, C28A, U31A
DNA 1: CAATCTGAATTCCGGTCTCCC
DNA 2: TGGTGGCTACGACGGGATT
B5: CUGGUAA (DNA:RNA)
RNA: B1 RNA with G25C, C26U, U27G, C28G, G30A, U31A
DNA 1: CAATCTGAATTCCGGTCTCCC
DNA 2: TGGTGGCTACGACGGGATT
B6: AAGAUCU (DNA:RNA)
RNA: B1 RNA with G25A, C26A, U27G, C28A, G30C
DNA 1: CAATCTGAATTCCGGTCTCCC
DNA 2: TGGTGGCTACGACGGGATT
B7: AAAUCAC (DNA:RNA)
RNA: GGGAGACCGGAAUUCAGAUUGUCCAAAUCACUUAAAUCCCGUCGUAGCCACCA
DNA 1: CAATCTGAATTCCGGTCTCCC
DNA 2: TGGTGGCTACGACGGGATT
B8: GCGUUUG (DNA:RNA)
RNA: B1 RNA with U27G, C28U, G30U, U31G
DNA 1: CAATCTGAATTCCGGTCTCCC
DNA 2: TGGTGGCTACGACGGGATT
B9: GUAUGCC (DNA:RNA)
RNA: B7 RNA with A25G, A26U, C29G, A30C
DNA 1: CAATCTGAATTCCGGTCTCCC
DNA 2: TGGTGGCTACGACGGGATT
B10: GCGUCGU (DNA:RNA)
RNA: B1 RNA with U27G, C28U, U29C
DNA 1: CAATCTGAATTCCGGTCTCCC
DNA 2: TGGTGGCTACGACGGGATT
B11: CGCGUCG (DNA:RNA)
RNA: B1 RNA with G25C, C26G, U27C, C28G, G30C, U31G
DNA 1: CAATCTGAATTCCGGTCTCCC
DNA 2: TGGTGGCTACGACGGGATT
B12: UUAUGCG (DNA:RNA)
RNA: B7 RNA with A25U, A26U, C29G, A30C, C31G
DNA 1: CAATCTGAATTCCGGTCTCCC
DNA 2: TGGTGGCTACGACGGGATT
B13: GUAUGUC (DNA:RNA)
RNA: B7 RNA with A25G, A26U, C29G, A30U
DNA 1: CAATCTGAATTCCGGTCTCCC
DNA 2: TGGTGGCTACGACGGGATT
B14: GCGUAUG (DNA:RNA)
RNA: B1 RNA with U27G, C28U, U29A, G30U, U31G
DNA 1: CAATCTGAATTCCGGTCTCCC
DNA 2: TGGTGGCTACGACGGGATT
B15: GCGUCCG (DNA:RNA)
RNA: B7 RNA with A25G, A26C, A27G, A30C, C31G
DNA 1: CAATCTGAATTCCGGTCTCCC
DNA 2: TGGTGGCTACGACGGGATT
B16: GUAUGCG (DNA:RNA)
RNA: B7 RNA with A25G, A26U, C29G, A30C, C31G
DNA 1: CAATCTGAATTCCGGTCTCCC
DNA 2: TGGTGGCTACGACGGGATT
B17: GGUCGGG (DNA:RNA)
RNA: B1 RNA with C26G, U29G, U31G
DNA 1: CAATCTGAATTCCGGTCTCCC
DNA 2: TGGTGGCTACGACGGGATT
B18: GGGACGG (DNA:RNA)
RNA: B1 RNA with C26G, U27G, C28A, U29C, U31G
DNA 1: CAATCTGAATTCCGGTCTCCC
DNA 2: TGGTGGCTACGACGGGATT
B19: GGUUUGU (DNA:RNA)
RNA: B1 RNA with C26G, C28U
DNA 1: CAATCTGAATTCCGGTCTCCC
DNA 2: TGGTGGCTACGACGGGATT
B20: GGUUUGG (DNA:RNA)
RNA: B1 RNA with C26G, C28U, U31G
DNA 1: CAATCTGAATTCCGGTCTCCC
DNA 2: TGGTGGCTACGACGGGATT
B21: GGUUUUG (DNA:RNA)
RNA: B1 RNA with C26G, C28U, G30U, U31G
DNA 1: CAATCTGAATTCCGGTCTCCC
DNA 2: TGGTGGCTACGACGGGATT
B22: GUCCGGU (DNA:RNA)
RNA: B1 RNA with C26U, U27C, U29G
DNA 1: CAATCTGAATTCCGGTCTCCC
DNA 2: TGGTGGCTACGACGGGATT
B23: GGUUUUU (DNA:RNA)
RNA: B1 RNA with C26G, C28U, G30U
DNA 1: CAATCTGAATTCCGGTCTCCC
DNA 2: TGGTGGCTACGACGGGATT
B24: CGGUUUG (DNA:RNA)
RNA: B7 RNA with A25C, A26G, A27G, C29U, A30U, C31G
DNA 1: CAATCTGAATTCCGGTCTCCC
DNA 2: TGGTGGCTACGACGGGATT

The text below walks through data of publication PMC9911399, “Two distinct binding modes provide the RNA-binding protein RbFox with extraordinary sequence specificity”.

Numbering of substitutions follows the chain as printed; changes in the protein carry UniProt numbers. Over roughly 16,000 sequences, “ka relative to ugcaugu” has its median near 0.096; the highest 2% begin near 0.35. Only a selection was taken, and the highest values are over-represented in it overall.

The assay deals with T1, RBFOX1 RRM RbFoxmut (Fox-RRM*) (Homo sapiens, UniProt Q9NWB1 109-208, R118D;E147R;N151S;E152T).
T1 sequence: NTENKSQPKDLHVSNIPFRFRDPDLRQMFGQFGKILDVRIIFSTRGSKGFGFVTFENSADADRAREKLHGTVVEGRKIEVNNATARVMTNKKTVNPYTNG
In words: EMSA; HiTS-Eq, 1 nM pool, 10 min; buffer printed only for the single-RNA assays: 10 mM Tris pH 7.5, 150 mM NaCl, 3.4 mM EDTA, 0.001% NP-40, 30 C. The following applies: tags: His6 N-terminal (pET28a); label: 5' 32P. Summed up:
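A pool of RNA with 7 randomized nucleotides, 5′-radiolabelled and with DNA-annealed flanks, was equilibrated at 1 nM for 10 min in 50 µL with purified RbFox RRM, wild type or mutant, across increasing protein concentrations. Free RNA was separated by 8% native PAGE, excised, reverse-transcribed, barcoded by PCR and sequenced. Relative association constants were obtained from read-count changes of each RNA species versus the control reaction and normalised to the cognate motif.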
Background: Mobility shift assays separate free from complexed probe on a gel.
For B1, the binding signal was 0.102 KA relative to UGCAUGU. For B2, the binding signal is 0.0717 KA relative to UGCAUGU.

For B3, the binding signal was 0.06 KA relative to UGCAUGU. Regarding B4, the binding signal is 0.0717 KA relative to UGCAUGU. The same measure for B5: 0.121 KA relative to UGCAUGU. For the molecule B6, the binding signal was 0.0643 KA relative to UGCAUGU. Consider B7, for which the binding signal is 0.0617 KA relative to UGCAUGU. Regarding B8, the binding signal was 0.403 KA relative to UGCAUGU. Turning to B9, the binding signal was 0.278 KA relative to UGCAUGU. The same measure for B10: 0.129 KA relative to UGCAUGU; for B11: 0.101 KA relative to UGCAUGU; for B12: 0.13 KA relative to UGCAUGU. For B13 the value was 0.334 KA relative to UGCAUGU; for B14, 0.876 KA relative to UGCAUGU; for B15, 0.135 KA relative to UGCAUGU. For B16, the binding signal was 0.468 KA relative to UGCAUGU. Regarding B17, the binding signal was 0.0602 KA relative to UGCAUGU. For B18 the value was 0.0996 KA relative to UGCAUGU; for B19, 0.366 KA relative to UGCAUGU; for B20, 0.277 KA relative to UGCAUGU. In the case of B21, the binding signal is 0.191 KA relative to UGCAUGU.

B22: the binding signal is 0.132 KA relative to UGCAUGU. Take B23: the binding signal was 0.056 KA relative to UGCAUGU. B24: the binding signal was 0.633 KA relative to UGCAUGU.
